What all share (assay): NCI-60 one-dose screen, 48 h (100 = growth as untreated, 0 = no growth, -100 = all killed)
Common to all, as to conditions: 10 µM unless noted

Experiment [1] has as its system NCI-H23 lung.
In experiment [2] the test system is NCI-H226 lung.
In experiment [3] the test system is NCI-H322M lung.
The subject of experiment [4] is HOP-62 NSCLC.
The test system of experiment [5] is NCI-H460 lung.
In experiment [6] the test system is HOP-92 NSCLC.
Experiment [7] deals with NCI-H522 lung.
Experiment [8] has as its system A549/ATCC NSCLC.
Experiment [9] relates to 786-0 renal.
For experiment [10], the system named is COLO 205 colon.

In PubChem BioAssay (NCI) one finds growth data, which are given here for 15 compounds.

The panel holds about 83,000 compounds, 20% with a hit somewhere; the sample as a whole holds those more often.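 Activity criterion: percent growth below 10, measured after cells in 96-well plates were exposed to a single compound concentration for 48 hours.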 Unmarked numbers belong to inactive results. Activity calls are given as the source filed them.

As for `CNc1ccccc1C(=O)N/N=C/C=C/c1ccccc1`, the growth is 39.1% in experiment [1]; 66.7% in [2]; 30.8% in experiment [3]; 26.9% in experiment [4]; 11% in experiment [5]; 69.3% in [6]. For the same compound, the growth in experiment [7] was -18.1% (active); in experiment [8] it was 30.7%; in experiment [9], 35.3%; in experiment [10], -1.61% (active).
For the compound `CCCOCc1cn[nH]n1`, the growth is 107% in [1]; 104% in experiment [2]; 102% in [3]; 99.8% in experiment [4]; 111% in [5]; 106% in [6]. Further, the growth in experiment [7] is 99.3%; in experiment [8] it was 96%; in experiment [9] it was 102%; in experiment [10], 111%.
Consider `NNc1ncnc2nc[nH]c12`, for which the growth in experiment [1] was 85.2%; in [2], 47.9%; in [3], 50.5%; in experiment [4], 40.7%; in [5], 50.4%; in [6], 86.9%. In addition, the growth in [7] was -15.7% (active); in experiment [8], 31.5%; in experiment [9], 43.2%; in experiment [10], 52.5%.
For the compound `O=C(CC(CC(=O)c1ccccc1)c1ccccn1)c1ccccc1`, the growth is 92.9% in experiment [1]; 95.7% in experiment [2]; 102% in experiment [3]; 105% in [4]; 102% in experiment [5]; 94.7% in experiment [6]. Also, the growth was 95.1% in experiment [7], 98.5% in [8], 113% in experiment [9] and 101% in experiment [10].
As for `Nc1cc2ccccc2c(O)c1O`, the growth in experiment [1] is 54%; in experiment [2], 81.2%; in [3], 89.1%; in experiment [4] it was 76.9%; in experiment [5], 86.9%; in experiment [6], 83.9%. Also, the growth is 45.3% in experiment [7], 96.9% in [8], -32.2% (active) in experiment [9] and 56.5% in experiment [10].
On to `CCOC(=O)c1ccc(C(C)(C)C)cc1`, for which the growth in experiment [1] was 102%; in [2], 101%; in experiment [3], 101%; in [4], 107%; in experiment [5], 109%; in experiment [6], 117%. The growth was 105% in experiment [7], 102% in experiment [8], 104% in experiment [9] and 108% in experiment [10].
As for `C/C(=N\Nc1ccc([N+](=O)[O-])cc1[N+](=O)[O-])c1ccc(Br)cc1`, the growth in [1] was 103%; in experiment [2], 96.6%; in experiment [3], 106%; in experiment [4], 108%; in experiment [5], 99.2%; in [6], 94.5%. Moreover, the growth in [7] was 85.5%; in experiment [8], 84.8%; in experiment [9], 99.4%; in experiment [10], 104%.
Take `CN(C)CCOC(=O)Nc1ccc(Cc2ccc(NC(=O)OCCN(C)C)cc2)cc1`: the growth was 94.1% [100 µM] in experiment [1]; 111% [100 µM] in experiment [2]; 96.8% [100 µM] in [3]; 97.7% [100 µM] in experiment [4]; 92% [100 µM] in [5]; 32.7% [100 µM] in experiment [6]. For the same compound, the growth is 85.2% [100 µM] in experiment [7], 75.8% [100 µM] in [8], 60.1% [100 µM] in [9] and 84.2% [100 µM] in experiment [10].
With `O=C(OCC1CCCO1)c1ccc([N+](=O)[O-])cc1` (stereo not given), the growth in experiment [1] was 105%; in [2], 92.5%; in [3], 100%; in experiment [4], 92.6%; in [5], 95.5%; in experiment [6], 91.8%. In addition, the growth was 94.2% in [7], 90.9% in experiment [8], 91% in experiment [9] and 103% in [10].
Take `Cc1ccc(S(N)(=O)=O)cc1Cl`: the growth was 111% in experiment [1]; 105% in experiment [2]; 121% in [3]; 110% in experiment [4]; 113% in experiment [5]; 101% in experiment [6]. Further, the growth in experiment [7] was 98.6%; in experiment [8] it was 92.9%; in experiment [9] it was 100%; in experiment [10], 104%.
With `Cc1ccc(O)c(N)c1`, the growth in [1] was 121%; in experiment [2] it was 97%; in experiment [3] it was 98.1%; in experiment [4], 132%; in experiment [5], 103%; in experiment [6] it was 126%. Besides, the growth is 70.6% in experiment [7], 98.7% in experiment [8], 115% in experiment [9] and 117% in experiment [10].
Regarding `Nc1ncnc2c1ncn2C1OC(CO)C2OC21` (stereo not given), the growth in [1] is 107%; in [2] it was 93.8%; in experiment [3], 118%; in experiment [4], 96.6%; in [5], 109%; in [6], 102%. Further, the growth in [7] is 94.6%; in experiment [8], 102%; in experiment [9], 108%; in experiment [10], 107%.
Turning to `Nc1nc(Cl)cc(Cl)n1`, the growth in experiment [1] is 95.9%; in experiment [2], 101%; in experiment [3], 99%; in experiment [4], 85.2%; in experiment [5], 106%; in [6], 113%. For the same compound, the growth in experiment [7] is 81.9%; in [8], 81%; in experiment [9], 103%; in experiment [10] it was 96.8%.
With `COc1ccc(C(=O)C(=O)c2ccccc2)cc1`, the growth in [1] was 94%; in [2], 91.9%; in experiment [3], 93.8%; in experiment [4], 102%; in experiment [5], 104%; in experiment [6], 90.7%. Besides, the growth was 97.2% in experiment [7], 104% in experiment [8], 103% in [9] and 112% in experiment [10].
As to `O=[N+]([O-])c1ccc(-c2nc(N(CCO)CCO)c3ccccc3n2)o1`, the growth in experiment [1] is -64.9% (active); in experiment [2], -24.7% (active); in experiment [3], -31% (active); in experiment [4], -20.7% (active); in [5], -41.6% (active); in experiment [6], -44.8% (active). In addition, the growth is -54% (active) in [7], -0.496% (active) in experiment [8], -40.4% (active) in experiment [9] and -87.1% (active) in experiment [10].
